# Source: PubChem BioAssay (Tox21)
# Results filed as inconclusive are left out. Where a call stands in place of a potency, no number is given. The source made the active and inactive calls. Calls follow the shape of the dose curve; as a rule, active = well fitted cell-killing curve with a large enough effect in the repeat runs; inconclusive = weak or mixed curves, or effect the other way; inactive = flat fitted curve, though single readings scatter.
# Assay: qHTS RealTime-Glo MT Cell Viability Assay in HepG2 cells - 0 hour (AID 1224889); also: nearly all actives have a fitted effect of over 50% in size
# Conditions: RealTime-Glo luminescence; series mostly up to 76.8 µM
# Excerpt: U.S. Tox21 Program National Center for Advancing Translational Sciences [NCATS] NIH Chemical Genomics Center [NCGC] U.S. Environmental Protection Agency [EPA] National Institutes of Environmental Health Sciences [NIEHS] National Toxicology Program [NTP] U.S. Food and Drug Administration [FDA] Tox21 Assay Overview: Measure of cell viability is critical in the cell-base assay. Analysis of cell viability is necessary for the characterization of cell responses to cytotoxic drugs and environmental stress. A RealTime-Glo MT Cell Viability Assay to monitor cell viability in real time of continues cell culture during 40 hours of compound treatment was used to screen Tox21 10K library compounds in HepG2 cells. The RealTime-Glo MT Cell Viability Assay is a nonlytic, homogeneous, bioluminescent method to measure cell viability in real time using a simple, plate-based method. The assay involves adding NanoLuc luciferase and a cell-permeant prosubstrate to cells in culture. Viable cells reduce the proprietary prosubstrate to generate a substrate for NanoLuc luciferase. This substrate diffuses from cells into the surrounding culture medium, where it is rapidly used by the NanoLuc Enzyme to produce a luminescent signal. The signal correlates with the number of viable cells, making the assay well suited for cytotoxicity studies.
# Tox21 Assay Protocol Summary: The mixture of HepG2 cell suspension and reagents were dispensed at 600cells/6 ul/well in 1536-well tissue culture treated black solid bottom plates using a Multidrop dispenser. After the assay plates were incubated at a 37 C/5% CO2 incubator for 5 hours, 23 nL of compounds dissolved in DMSO, positive and negative controls was transferred to the assay plate by a pintool work station. The plates were incubated at 37 C for 40 hours. The luminescence intensity were measured at 0h, 8h, 16h, 24h, 32h and 40h time points using ViewLux plate reader during compound treatment.
# Potency is read from the fitted curve at half-maximal effect.
row,Structure (SMILES),Potency
1,O=C(N[C@@H](c1ccccc1)[C@@H]1CCCCN1)c1cccc(C(F)(F)F)c1Cl,inactive
2,CCOC(=O)C(C)Oc1ccc(Oc2nc3ccc(Cl)cc3o2)cc1 (stereo not given),inactive
3,CC(=O)Nc1ccc(N)cc1,inactive
4,CN1C(=O)CC(C)(c2ccccc2)C1=O (stereo not given),inactive
5,CCCCN(CCCC)C(=S)SSC(=S)N(CCCC)CCCC,inactive
6,c1ccc(COCc2ccccc2)cc1,inactive
7,CCCCC(=O)O[C@]1(C(=O)CO)CC[C@H]2[C@@H]3CCC4=CC(=O)CC[C@]4(C)[C@H]3[C@@H](O)C[C@@]21C,9.52 µM (active)
8,N#C/C(=C1\SCC(c2ccccc2Cl)S1)n1ccnc1 (stereo not given),inactive
9,CC(C)=CC=O,inactive
10,CCNC(=O)N1CCN(CCCC(c2ccc(F)cc2)c2ccc(F)cc2)CC1,inactive
11,COC(=O)c1cc(S(N)(=O)=O)ccc1OC,inactive
12,Cc1ccccc1N1C(=O)c2cc(S(N)(=O)=O)c(Cl)cc2NC1C (stereo not given),inactive
13,COCCOC,inactive
14,CCCCC(=O)O[C@]1(C(=O)CO)[C@@H](C)C[C@H]2[C@@H]3CCC4=CC(=O)C=C[C@]4(C)[C@@]3(F)[C@@H](O)C[C@@]21C,21.9 µM (active)
15,OCC1CC=CCC1 (stereo not given),inactive
16,Cc1cnc(C)c(C)n1,inactive
17,CN(C)C(=O)Nc1ccc(Oc2ccc(Cl)cc2)cc1,inactive
18,Oc1cc(O)c(Cl)cc1Cl,inactive
19,CCn1nc(C)c2c1C(=O)NCC(c1ccc(O)cc1)=N2,inactive
20,CO[C@H]1O[C@H](CO)[C@@H](O)[C@H](O)[C@H]1O,inactive

row,Structure (SMILES),Potency
1,CC1=CC(O)CC(C)(C)C1 (stereo not given),inactive
2,CO[Si](C)(OC)OC,inactive
3,COc1cc2[nH]c(=O)[nH]c(=O)c2cc1OC,inactive
4,C[N+](C)(C)CCOC(N)=O,inactive
5,N#C[C@@H]1C[C@@H]2C[C@@H]2N1C(=O)[C@@H](N)C12CC3CC(CC(O)(C3)C1)C2,inactive
6,Nc1nccs1,inactive
7,CCCOCCOCCO,inactive
8,CC1=C(C=O)C(C)(C)CCC1,inactive
9,O=C(O)c1c(O)c(-c2ccccc2)nc2ccccc12,inactive
10,CC1CC(O)CC(C)(C)C1 (stereo not given),inactive
11,C/C=C(\C)C(=O)OCCC(C)CCC=C(C)C (stereo not given),inactive
12,CCCCCCCC/C=C\CCCCCCCC(=O)OC,inactive
13,O=C(O)C(Cc1cc(I)c(O)c(I)c1)c1ccccc1 (stereo not given),inactive
14,CCOC(=O)N1CCC(n2c(=O)[nH]c3cc(Cl)ccc32)CC1,inactive
15,CC(=O)OCC(=O)[C@H]1CC[C@H]2[C@@H]3CCC4=CC(=O)CC[C@]4(C)[C@H]3CC[C@]12C,3.01 µM (active)
16,COCCOC(=O)C1=C(C)NC(C)=C(C(=O)OC/C=C/c2ccccc2)C1c1cccc([N+](=O)[O-])c1 (stereo not given),6.74 µM (active)
17,COC(OC)(C(=O)c1ccccc1)c1ccccc1,inactive
18,CC(N)CN (stereo not given),inactive
19,Cc1nc2ccccn2c(=O)c1CCN1CCC(C(=O)c2ccc(F)cc2)CC1,inactive
20,CCC(C(=O)OCCN(CC)CC)c1ccccc1 (stereo not given),inactive
